# Where “and” joins values, the source holds several entries; their conditions need not be identical. Equal values may be shown once. The whole screen tested about 5,500 compounds, of which about 2,000 (36%) were called active. Roughly 18% stayed inconclusive and do not appear here. Cut-off read from the data, not from the text of the source: active = normalized growth mostly below about 0.91 (no sharp cut-off); inconclusive = no clear call, values can overlap the other calls; inactive = mostly above about 0.92. The list shows a part of the results.
# Test: chemical genetic growth profiling, strain panel (AID 1159580);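 note: tested at 20 µM; growth read once vehicle control cultures reached saturation at 30 °C; 1 = growth at the plate median or of vehicle wells; lower values mean less growth of the strain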
# Details: S. cerevisiae deletion strains, growth OD
smiles,measurement,setting,value
CC[C@@]1(O)C[C@H](O)c2c(cc3c(c2O)C(=O)c2c(O)ccc(O)c2C3=O)[C@H]1C(=O)OC,normalized growth,"locus YAL013W, strain DEP1, stronger effect = lower value",0.495 (active)
same,normalized growth,"locus YAL021C, strain ccr4, stronger effect = lower value",0.768 (active)
same,normalized growth,"locus YAL026C, strain drs2, stronger effect = lower value",0.936 (inactive)
same,normalized growth,"locus YAL030W, strain snc1, stronger effect = lower value",0.908 (active)
same,normalized growth,"locus YBL061C, strain skt5, stronger effect = lower value",0.89 (active)
same,normalized growth,"locus YBR009C, strain hhf1, stronger effect = lower value",0.805 (active)
same,normalized growth,"locus YBR021W, strain FUR4, stronger effect = lower value",1.06 (inactive)
same,normalized growth,"locus YBR023C, strain chs3, stronger effect = lower value",0.924 (inactive)
same,normalized growth,"locus YBR171W, strain sec66, stronger effect = lower value",1.02 (inactive)
same,normalized growth,"locus YBR229C, strain ROT2, stronger effect = lower value",0.931 (inactive)
same,normalized growth,"locus YBR231C, strain swc5, stronger effect = lower value",0.751 (active)
same,normalized growth,"locus YBR279W, strain paf1, stronger effect = lower value",0.964 (inactive)
same,normalized growth,"locus YCL011C, strain gbp2, stronger effect = lower value",0.874 (active)
same,normalized growth,"locus YCL016C, strain dcc1, stronger effect = lower value",0.607 (active)
same,normalized growth,"locus YCL029C, strain bik1, stronger effect = lower value",0.873 (active)
same,normalized growth,"locus YCL069W, strain vba3, stronger effect = lower value",0.993 (inactive)
same,normalized growth,"locus YCR088W, strain abp1, stronger effect = lower value",0.963 (inactive)
same,normalized growth,"locus YDL005C, strain med2, stronger effect = lower value",1.01 (inactive)
same,normalized growth,"locus YDL035C, strain GPR1, stronger effect = lower value",0.779 (active)
same,normalized growth,"locus YDL040C, strain nat1, stronger effect = lower value",0.967 (inactive)
same,normalized growth,"locus YDL074C, strain BRE1, stronger effect = lower value",0.588 (active)
same,normalized growth,"locus YDL101C, strain DUN1, stronger effect = lower value",0.659 (active)
same,normalized growth,"locus YDL134C, strain PPH21, stronger effect = lower value",0.622 (active)
same,normalized growth,"locus YDL185W, strain tfp1, stronger effect = lower value",0.774 (active)
same,normalized growth,"locus YDL192W, strain arf1, stronger effect = lower value",0.735 (active)
same,normalized growth,"locus YDR001C, strain nth1, stronger effect = lower value",1 (inactive)
same,normalized growth,"locus YDR069C, strain doa4, stronger effect = lower value",0.896 (active)
same,normalized growth,"locus YDR101C, strain arx1, stronger effect = lower value",0.848 (active)
same,normalized growth,"locus YDR137W, strain rgp1, stronger effect = lower value",0.707 (active)
same,normalized growth,"locus YDR150W, strain NUM1, stronger effect = lower value",0.879 (active)
same,normalized growth,"locus YDR159W, strain sac3, stronger effect = lower value",0.873 (inactive)
same,normalized growth,"locus YDR162C, strain NBP2, stronger effect = lower value",0.414 (active)
same,normalized growth,"locus YDR195W, strain ref2",1.28 [resistant] (active)
same,normalized growth,"locus YDR297W, strain sur2, stronger effect = lower value",0.94 (inactive)
same,normalized growth,"locus YDR318W, strain mcm21, stronger effect = lower value",0.861 (active)
same,normalized growth,"locus YDR334W, strain swr1, stronger effect = lower value",1.01 (inactive)
same,normalized growth,"locus YDR335W, strain msn5, stronger effect = lower value",0.961 (inactive)
same,normalized growth,"locus YDR388W, stronger effect = lower value",0.811 (active)
same,normalized growth,"locus YDR392W, strain spt3, stronger effect = lower value",0.799 (inactive)
same,normalized growth,"locus YDR502C, strain sam2, stronger effect = lower value",0.7 (active)
same,normalized growth,"locus YEL003W, strain gim4, stronger effect = lower value",0.958 (inactive)
same,normalized growth,"locus YEL037C, strain rad23, stronger effect = lower value",0.997 (inactive)
same,normalized growth,"locus YEL061C, strain CIN8 (second series), stronger effect = lower value",1.01 (inactive)
same,normalized growth,"locus YEL061C, strain CIN8, stronger effect = lower value",0.7 (active)
same,normalized growth,"locus YER015W, strain faa2, stronger effect = lower value",0.894 (active)
same,normalized growth,"locus YER016W, strain bim1, stronger effect = lower value",0.909 (active)
same,normalized growth,"locus YER110C, stronger effect = lower value",0.98 (inactive)
same,normalized growth,"locus YER111C, strain swi4, stronger effect = lower value",1.03 (inactive)
same,normalized growth,"locus YER155C, strain BEM2 (second series), stronger effect = lower value",1.06 (inactive)
same,normalized growth,"locus YER155C, strain BEM2, stronger effect = lower value",0.638 (active)
same,normalized growth,"locus YER167W, strain BCK2, stronger effect = lower value",0.713 (active)
same,normalized growth,"locus YFR010W, strain ubp6, stronger effect = lower value",0.894 (active)
same,normalized growth,"locus YGL078C, strain dbp3, stronger effect = lower value",0.935 (inactive)
same,normalized growth,"locus YGL086W, strain mad1, stronger effect = lower value",0.718 (active)
same,normalized growth,"locus YGL167C, strain pmr1, stronger effect = lower value",0.976 (inactive)
same,normalized growth,"locus YGL173C, strain kem1, stronger effect = lower value",0.906 (inactive)
same,normalized growth,"locus YGL227W, strain vid30, stronger effect = lower value",1.01 (inactive)
same,normalized growth,"locus YGL240W, strain doc1, stronger effect = lower value",0.894 (inactive)
same,normalized growth,"locus YGL248W, strain PDE1, stronger effect = lower value",0.682 (active)
same,normalized growth,"locus YGL253W, strain hxk2, stronger effect = lower value",0.825 (active)
same,normalized growth,"locus YGR135W, strain pre9, stronger effect = lower value",0.818 (active)
same,normalized growth,"locus YGR252W, strain gcn5, stronger effect = lower value",0.832 (inactive)
same,normalized growth,"locus YHR013C, strain ard1, stronger effect = lower value",1 (inactive)
same,normalized growth,"locus YHR027C, strain rpn1, stronger effect = lower value",0.713 (active)
same,normalized growth,"locus YHR030C, strain SLT2, stronger effect = lower value",0.97 (inactive)
same,normalized growth,"locus YHR079C, strain IRE1 (second series), stronger effect = lower value",0.856 (active)
same,normalized growth,"locus YHR079C, strain IRE1, stronger effect = lower value",0.984 (inactive)
same,normalized growth,"locus YHR094C, strain hxt1, stronger effect = lower value",0.88 (active)
same,normalized growth,"locus YHR129C, strain ARP1, stronger effect = lower value",0.638 (active)
same,normalized growth,"locus YHR142W, strain chs7, stronger effect = lower value",0.883 (inactive)
same,normalized growth,"locus YHR200W, strain rpn10, stronger effect = lower value",0.771 (active)
same,normalized growth,"locus YIL066C, strain RNR3, stronger effect = lower value",0.421 (active)
same,normalized growth,"locus YIL073C, strain SPO22, stronger effect = lower value",0.593 (active)
same,normalized growth,"locus YIL125W, strain kgd1, stronger effect = lower value",0.861 (active)
same,normalized growth,"locus YIR030C, strain dcg1, stronger effect = lower value",0.908 (active)
same,normalized growth,"locus YJL092W, strain hpr5, stronger effect = lower value",0.734 (active)
same,normalized growth,"locus YJL095W, strain BCK1 (second series), stronger effect = lower value",0.912 (active)
same,normalized growth,"locus YJL095W, strain BCK1, stronger effect = lower value",0.21 (active) and 0.986 (inactive)
same,normalized growth,"locus YJL115W, strain asf1, stronger effect = lower value",0.394 (active)
same,normalized growth,"locus YJL129C, strain trk1, stronger effect = lower value",0.989 (inactive)
same,normalized growth,"locus YJL134W, strain LCB3, stronger effect = lower value",0.905 (active)
same,normalized growth,"locus YJL154C, strain vps35, stronger effect = lower value",0.996 (inactive)
same,normalized growth,"locus YJL164C, strain tpk1, stronger effect = lower value",0.887 (active)
same,normalized growth,"locus YJL166W, strain qcr8, stronger effect = lower value",0.838 (active)

# From PubChem BioAssay AID1159580 (chemical genetic matrix, 2015)
